12-LOX inh: ALOX12 (human) lipoxygenase inhibition; P18054; purified 12hLO, xylenol orange hydroperoxide absorbance; Potency, µM (top dose mostly 108 µM), inactives show at the highest dose activity change, negative = inhibition, actives largely listed as inhibitors; hit rate 1.1% among 580,000
Target sequence (P18054 whole entry, looked up): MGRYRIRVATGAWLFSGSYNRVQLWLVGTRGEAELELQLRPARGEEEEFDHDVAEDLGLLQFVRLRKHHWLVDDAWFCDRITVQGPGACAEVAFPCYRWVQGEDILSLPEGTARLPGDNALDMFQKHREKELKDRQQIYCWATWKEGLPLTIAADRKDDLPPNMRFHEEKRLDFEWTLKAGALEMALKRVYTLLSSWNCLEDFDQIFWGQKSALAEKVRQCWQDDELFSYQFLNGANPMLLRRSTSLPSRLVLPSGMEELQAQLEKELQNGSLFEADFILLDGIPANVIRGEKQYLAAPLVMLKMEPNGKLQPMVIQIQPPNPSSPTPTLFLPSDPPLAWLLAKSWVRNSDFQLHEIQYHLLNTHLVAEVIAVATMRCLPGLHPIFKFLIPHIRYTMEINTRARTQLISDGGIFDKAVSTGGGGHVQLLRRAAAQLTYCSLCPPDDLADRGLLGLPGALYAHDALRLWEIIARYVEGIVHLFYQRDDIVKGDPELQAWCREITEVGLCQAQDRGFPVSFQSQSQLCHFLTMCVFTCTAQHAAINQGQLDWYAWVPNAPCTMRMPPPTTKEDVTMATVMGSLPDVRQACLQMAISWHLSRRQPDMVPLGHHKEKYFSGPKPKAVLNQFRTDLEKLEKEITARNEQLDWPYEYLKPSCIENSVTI
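Hydroperoxide product was detected by ferrous iron/xylenol orange as the 573 to 405 nm absorbance ratio. Arachidonic acid at 40 uM (final) was turned over for 30 min at room temperature by 150 nM human 12hLO, pH 7.0 Hepes buffer, after 15 min compound preincubation.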
ELG1 DNA repair: inhibitors of ELG1-dependent DNA repair in HEK293T cells; HEK293T ELG1-luciferase reporter, luminescence, 16 h; DNA damage induced by 5-fluorouridine; Potency, µM (series often up to 46.1 µM), for inactives: at the top dose activity change, negative = inhibition, actives largely listed as inhibitors; hit rate 2.3% among 330,000; AID 504467; note: nearly all actives have a fitted effect of over 55% in size
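Reporter activity after DNA damage by 5-fluorouridine is monitored. Compound-treated cells incubate 16 hr at 37 °C, then ONE-Glo is added for 30 min before luminescence reading.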
RORg inh: blocks mouse ROR gamma transcriptional activity; hit rate 5.4% among 310,000; Drosophila S2 Gal4-RORgamma UAS-luciferase reporter, 20 h; P51450; Potency, µM (titrated, usually from 53.6 µM), for inactives: at the highest dose activity change, negative = inhibition, most hits filed as inhibitors; note: nearly all actives have a fitted effect of over 60% in size
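Stably transfected Drosophila Schneider cells are the test system, with ROR gamma fused to Gal4 and luciferase under UAS control; luminescence is read after 20 hr of 700 uM copper sulfate induction at ambient temperature.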
TDP1 cell CPT: growth inhibition of DT40 Tdp1-/-;hTDP1 cells with camptothecin (screen for TDP1 inhibitors); hit rate 12% among 420,000; AID 686979; Potency, µM (highest dose often 46.2 µM), for the others: at the highest dose activity change, negative = growth inhibition, usual class: inhibitors; chicken DT40 Tdp1-/-;hTDP1 cells + 20 nM CPT, ATP luminescence, 48 h; note: nearly all actives have a fitted effect of over 55% in size
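Cell growth measured by CellTiter-Glo luminescence after a minimum 48 h, 37 C compound exposure with 20 nM CPT in Tdp1-knockout DT40 cells stably expressing hTDP1, seeded 400/well; qHTS titration format.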
DT40 TDP1 no CPT: qHTS for Inhibitors of human tyrosyl-DNA phosphodiesterase 1 (TDP1): qHTS in cells in absence of CPT. DT40 Tdp1-/- hTDP1 cells, no CPT, ATP luminescence, 48 h. Potency, µM (top dose mostly 46.2 µM), for the others: at the highest dose activity change, negative = growth inhibition, most hits filed as inhibitors. hit rate 15% among 420,000. AID 686978, 2013; note: nearly all actives have a fitted effect of over 55% in size
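Readout: luminescence from CellTiter-Glo after 30 min in the dark at RT. Cells: DT40 Tdp1-/- with stable hTDP1, 400/well. Exposure: compounds alone, ≥48 hr, 37 °C.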
Gal4-VP16 FLuc: inhibits Gal4-VP16 luciferase reporter, ROR gamma counter-screen; Drosophila S2 Gal4-VP16 UAS-luciferase, luminescence, 20 h; Potency, µM (titrated, usually from 53.6 µM), inactives show top-dose activity, negative = inhibition, hits mostly inhibitors; hit rate 3.5% among 310,000;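 note: Gal4-VP16 expression switched on by copper sulfate through the metallothionein promoter; nearly all actives have a fitted effect of over 50% in size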
Active calls of the source: *; ? = inconclusive; / = no result given; ! = repeats disagree; [ ] = remark or other dose. Most compounds without a hit are left out; they make up all but 15% or so of the library. Calls come from the whole dose curve; as a rule, active = well fitted curve in the direction sought with a large enough effect; inconclusive = small, poorly fitted or top-dose-only effect, or another doubt; inactive = no such curve, though single readings can be large; an effect the other way counts as inactive or inconclusive. % is set by controls: 0 for no effect and ±100 for the full control effect; potency is the fitted concentration of half-maximal effect.

SMILES	12-LOX inh	ELG1 DNA repair	RORg inh	TDP1 cell CPT	DT40 TDP1 no CPT	Gal4-VP16 FLuc
O=C(O)c1cn(Cc2ccc(F)cc2Cl)nn1	7.1%	/	/	/	/	/
COc1ccc(C2=NCC(=O)N(CC(=O)Nc3ccc(F)cc3)c3sc4c(c32)CCCC4)cc1	-3.7%	/	/	/	/	/
CCN(CC)C(=O)c1cccc(-c2csc(C(C)(O)c3ccccc3)n2)c1 (stereo unspecified)	-17.3%	/	/	?	?	/
Clc1ccc(C2NCc3ccccc3-n3cccc32)cc1 (stereo unspecified)	-28.7%	/	/	/	/	/
COc1ccccc1CNC(=O)[C@H]1CN2CC[C@H]1C[C@@H]2Cn1cc(C2(O)CCCC2)nn1	15.4%	/	/	/	/	/
CC1OC(OC2CC[C@]3(C=O)[C@H]4[C@H](O)CC5(C)C(C6=CC(=O)OC6)CCC5(O)[C@@H]4CCC3(O)C2)C(O)C(O)C1O (stereo partly specified)	-18.0%	/	/	/	/	/
COC(=O)C1=C(c2ccc(OCc3ccccc3)cc2)C[C@@H]2CC[C@H]1N2C(=O)NCc1ccc(F)cc1	-8.1%	/	/	14.6µM*	23.1µM*	/
C(=NC1CCCCC1)=NC1CCCCC1	/	/	?	/	/	2.24µM*
Cc1ccc([C@H]2C[C@@H](O)[C@@H](O)[C@@H]2NCC(C)C)cc1	19.6%[176 µM]	/	/	/	/	/
CCOC(=O)[C@]12Cc3cc(OC)ccc3[C@H]1N(Cc1ccccc1)C(=O)c1cc(OC)ccc12	5.8%	/	/	?	16.4µM*	/
Cc1nccc2c1[nH]c1ccccc12	?	-2.3%	-24.2%	?	23.7µM*!	-13.9%
CCOP(=O)(OCC)/C(=N/OC(=O)c1ccccc1C)C(N)=O	-11.0%	0.2%	-4.0%	?	13µM*	?
COc1ccccc1C1=NCc2nnc(C)n2-c2ccc(Cl)cc21	28.3%	?	-31.0%	-10.0%	-10.7%	-2.5%
CCOC(=O)[C@]12Cc3ccccc3[C@H]1N(Cc1ccccc1)C(=O)c1cc(OC)ccc12	0.0%	/	/	?	18.4µM*	/
O=C(c1ccc(Cl)cc1)C1CCCN(Cc2cccc3cnccc23)C1 (stereo unspecified)	9.2%	?	?	20.6µM*	6.51µM*	35.5µM*
Cc1ccccc1-n1c(O)c(C=Nc2ccc(N(C)C)cc2)c(=O)[nH]c1=O	-4.1%	18.1%	-33.4%	23.1µM*	18.4µM*	19.5%
CCCCOCCCn1c(N)c(C(=O)OC(C)COC)c2nc3ccccc3nc21 (stereo unspecified)	44.4%	?	?	?	?	?
COc1ccccc1NC(=O)c1oc2ccccc2c1NC(=O)c1ccccc1C(F)(F)F	-20.5%	/	/	3.66µM*	5.17µM*	/
COCCCn1c(N)c(C(=O)OC(C)COC)c2nc3ccccc3nc21 (stereo unspecified)	0.0%	?	-4.6%	-8.5%	-17.2%	6.2%
O=c1c2ccc(Cl)cc2[nH]c(=S)n1-c1cccnc1	-14.3%	1.8%	14.1µM*	-9.3%	-4.7%	?
O=C(NCc1ccc2c(c1)OCO2)[C@H]1CN2CCC1C[C@@H]2Cn1cc(C2(O)CCCCC2)nn1 (stereo partly specified)	38.0%	/	/	/	/	/
Cc1cccc(OCC(=O)N2C[C@@H](CO)[C@H](N(C)C)C2)c1	39.7%	/	/	/	/	/
COC(=O)C1=C(c2ccc(OCc3ccccc3)cc2)C[C@@H]2CC[C@H]1N2C(=O)NCc1ccc(OC)c(OC)c1	81.0%	?	/	18.4µM*	23.1µM*	/
O=C(O)Cn1cc(/C=C2\C(=O)NC(=O)N(Cc3ccco3)C2=O)c2ccccc21	?	10.2%	2.8%	0.731µM*	?	-12.5%
CCc1ccc(OCCCN=C(C)c2c(O)n(C)c(=O)n(C)c2=O)cc1	0.0%	?	30.4%	13µM*	18.4µM*	?
SMILES	12-LOX inh	ELG1 DNA repair	RORg inh	TDP1 cell CPT	DT40 TDP1 no CPT	Gal4-VP16 FLuc
O=c1[nH]c2ccccc2n1C1CCN(C(c2nnnn2-c2ccc3c(c2)OCCO3)C2CC2)CC1 (stereo unspecified)	?	/	/	13µM*	7.31µM*	/
CN1CCN([C@H]2[C@@H]3OC[C@@H](O3)[C@@H](NCc3ccccn3)[C@@H]2O)CC1	145.9%[176 µM]	/	/	/	/	/
CCC(=NCc1ccc2c(c1)OCO2)c1c(O)n(C2CCCCC2)c(=O)[nH]c1=O	-20.9%	20.6µM*	-44.3%	?	?	?
O=C(COc1ccc(Cl)cc1)Nc1ccc(Cl)cc1C(=O)c1ccccc1	-8.0%	/	/	-6.0%	-8.9%	/
Cc1ccc2c(n1)N(C)[C@H](CO)CCN(CCC(C)C)C2	65.5%[176 µM]	/	/	/	/	/
c1csc(C2(N3CCCCC3)CCCCC2)c1	/	/	-0.2%	7.3%	-15.9%	-2.6%
C[C@H]1O[C@@H](OC2CC[C@]3(C=O)[C@H]4CC[C@]5(C)[C@@H](C6=CC(=O)OC6)CC[C@]5(O)[C@@H]4CC[C@]3(O)C2)CC2OC(C)(C)OC21 (stereo partly specified)	129.2%	?	15.8µM*	1.84µM*	1.03µM*	-1.4%
CC(C)NC(=O)NC[C@H]1C[C@@H]2CCN1C[C@@H]2CN1CCCCC1	22.8%[176 µM]	/	/	/	/	/
Cc1[nH]nc2c1C(c1cccc(OCC(C)C)c1)SCC(=O)N2 (stereo unspecified)	21.4%	/	/	/	/	/
Cc1nccc(N2CCN(C)C3(CCC(=O)N(C)CC3)C2)n1 (stereo unspecified)	13.8%	/	/	/	/	/
O=C1OCCC1Sc1ncccc1Cl (stereo unspecified)	22.9%	/	/	/	/	/
O=C(Cc1ccccc1Cl)N1CCN(C2CCN(CCc3ccccc3)C2=O)CC1 (stereo unspecified)	70.0%	/	/	/	/	/
C=C1C([C@@H](O)C[C@H](C)C2O[C@@]3(CCCCO3)CC[C@H]2C)OC2CC[C@@]3(CC[C@@H](/C=C/[C@@H](C)C4CC(C)=C[C@]5(O4)O[C@H](C[C@@](C)(O)C(=O)O)CCC5O)O3)OC2[C@@H]1O (stereo partly specified)	-10.9%[6.33 µM]	/	/	0.013µM*	0.0104µM*	/
O=C(Nc1ccc2n(c1=O)C[C@H]1C[C@@H]2CN(CC2CCCCC2)C1)C1CCCCC1	2.5%[176 µM]	/	/	/	/	/
CCOC(=O)[C@]12Cc3cc(OC)ccc3[C@H]1N(C)C(=O)c1ccccc12	-28.5%	/	/	-26.7%	?	/
C#C[C@]1(O)CC[C@H]2[C@@H]3CCC4=CC(=O)CCC4=C3C=C[C@@]21CC	?	/	27.9%	13.3µM*	9.44µM*	-8.8%
CN(C)C(=O)Oc1ccc2c(=O)c(-c3ccc(Br)cc3)coc2c1	5.8%	/	/	/	/	/
CC1=C(O)C(=O)[C@H]2O[C@@H]2C1=O	?	/	2.82µM*	7.5µM*	10.6µM*	8.91µM*
